Data: PubChem BioAssay AID1347076 (National Center for Advancing Translational Sciences (NCATS), 2019)
The whole screen tested about 400,000 compounds, of which about 13,000 (3.2%) were called active. Another 18% or so got no clear call; they are omitted. The list comes from a sample in which actives are over-represented; it also holds similar structures and randomly drawn compounds. A number with no mark means an inactive call. The call rests on the fitted dose curve; in most records, active means well fitted cell-killing curve with a large enough effect; inconclusive means small, poorly fitted or top-dose-only effect, or effect the other way; inactive means flat fitted curve, though single readings scatter.

Experiment: qHTS assay for MDR1-selective chemotherapeutics: Primary screen using the drug-selected MDR subline cells KB-V1; further: nearly all actives have a fitted effect of over 60% in size
Settings: KB-V1 MDR cells viability, CellTiter-Glo, 72 h; series mostly up to 46.1 µM; activity change, negative = cytotoxicity: at the top concentration
Procedure, shortened: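 KB-V1 MDR subline cells in DMEM (phenol-red free, 10% FBS) exposed to compounds in qHTS concentration series for 72 h at 37 degrees C. Viability read by CellTiter-Glo luminescence; concentration-effect curves fitted after normalization and correction.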
On the % scale 0 is the no-effect control and ±100 the full control effect; potency means the concentration at half of the fitted maximal effect.

| Compound | activity change, negative = cytotoxicity [%] | Potency |
| --- | --- | --- |
| O=C1c2ccccc2C(c2nc3ccccc3[nH]2)N1c1ccccc1 (stereo not drawn) | 15.6 | – |
| Cc1cc(-c2csc(N)n2)c(C)n1Cc1ccccc1 | -1.04 | – |
| Cc1ccc([C@H]2C[C@H](O)[C@@H](n3cc(COC(=O)c4ccccc4)nn3)CN2C(=O)C2CCCCC2)cc1 | 0 | – |
| CC[C@]1(O)CC2CN(CCc3c([nH]c4ccccc34)[C@@](C(=O)OC)(c3cc4c(cc3OC)N(C=O)[C@H]3[C@@](O)(C(=O)OC)[C@H](OC(C)=O)[C@]5(CC)C=CCN6CC[C@]43[C@@H]65)C2)C1 (stereo partly drawn) | – | 20.6 µM (active) |
| COc1ccc([N+](=O)[O-])cc1NC(=O)CCc1ccccc1 | -17.9 | – |
| CC(=O)Nc1ccc(SC[C@H](Cc2ccccc2)N2CC[C@@H](C)CCC2=O)cc1 | 0.636 | – |
| CCOc1ccc2nc(N3CCCN(C(=O)Nc4ccccc4C)CC3)c(C#N)cc2c1 | – | 18.4 µM (active) |
| Cc1nc(SCC(=O)N2CC(=O)Nc3ccccc32)c2c(C)c(C)sc2n1 | -23.9 | – |
| CCOCCCNC(=O)C(NC(=O)CNC(=O)c1ccccc1)c1ccc(C)cc1 (stereo not drawn) | 0.549 | – |
| CC1(C)CN(Cc2cccnc2)C(=O)[C@H]1CC(=O)Nc1ccc(Br)cc1 | -10.6 | – |
| COc1ccc(C)cc1S(=O)(=O)NC1CCCCC1 | 0.661 | – |
| CCCN(CC(=O)Nc1ccccc1OC)C(=O)CCC(=O)c1ccc(F)cc1 | – | 10.3 µM (active) |
| Cn1c(=O)c2c(-c3ccccc3Br)n(Cc3ccccc3)cc2n(C)c1=O | 8.21 | – |
| COc1ccc(N(CC(=O)N2CCCCCC2)S(=O)(=O)c2ccccc2)cc1 | -14.8 | – |
| COc1cc(/C=N/NC(=O)c2ccc(N3CCCC3=O)cc2)ccc1O | -11.4 | – |
| CCCCC(CCCC)c1ccc(C=Nc2ccc(/C=C/c3ccnc4ccccc34)cc2)cc1 | 0 | – |
| Cc1ccc2nc(-c3ccc(O)cc3)c(Nc3ccc4c(c3)OCO4)n2c1 | 12.8 | – |
| CS(=O)(=O)N1CCCCC1c1cc(C(=O)NCc2ccccc2)no1 (stereo not drawn) | -1.31 | – |
| O=c1cc(CCl)nc2scc(-c3ccccc3)n12 | -0.12 | – |
| COc1ccc(CN2C(=O)C(CC(=O)NCCCCc3ccccc3)CC(C(=O)N3CCOCC3)=C2C)cc1 (stereo not drawn) | 17.3 | – |
| Clc1ccc(CN2CCCCCC2)cc1Cl | -11.5 | – |
| COc1ccc(CN2CCC(C)(Oc3cccc(F)c3)C2)c2ccccc12 (stereo not drawn) | 0.247 | – |
| Cc1cc(F)ccc1NS(=O)(=O)c1ccc(-n2cccn2)cc1 | -19.7 | – |
| Cn1cccc1/C=N/NC(=O)c1ccc(OC(F)(F)C(F)F)cc1 | 13.2 | – |

| Compound | activity change, negative = cytotoxicity [%] | Potency |
| --- | --- | --- |
| COc1ccc([C@H]2N[C@]3(CCCN(CC4CCCCC4)C3=O)[C@H]3C(=O)N(C)C(=O)[C@@H]23)cc1 | -23 | – |
| CC(C)COP(=O)(c1ccc(N(C)C)cc1)C(Nc1ccccc1)c1cccnc1 (stereo not drawn) | – | 23.1 µM (active) |
| CC(=O)Nc1cc(-c2cccc(CO)c2)cn2c(-c3cccc(C(F)(F)F)c3)cnc12 | 5.62 | – |
| O=C(OCc1cn([C@@H]2C[C@H](c3ccc(Cl)cc3)N(Cc3cccs3)C[C@H]2O)nn1)c1ccccc1 | -16.6 | – |
| Cc1cccc(C(=O)NCCc2nc3ccccc3n2Cc2ccccc2Cl)c1 | -0.81 | – |
| O=c1oc2c(CN3CCCCC3)c(O)ccc2c2c1CCCCC2 | – | 5.8 µM (active) |
| CCc1ccc(C(CNc2nc(C(F)(F)F)nc3ccccc23)N(C)C)cc1 (stereo not drawn) | – | 16.4 µM (active) |
| CC(=O)Nc1cccc(-c2csc(Nc3cccc(C)n3)n2)c1 | – | 20.6 µM (active) |
| CCOCCn1ccc2c(OCC(=O)NCc3ccc(C)cc3)cccc2c1=O | -4.93 | – |
| Cc1ccc(NC(=S)NC(=O)/C=C/c2ccc(Cl)cc2)cc1 | 4.47 | – |
| CC1(C(=O)NS(=O)(=O)c2cccc(OC(F)F)c2)CCN1C(=O)C1CC1 (stereo not drawn) | -4.92 | – |
| CC(C)CCNC(=O)CN(C(=O)Cn1nnc(-c2ccc(F)cc2)n1)C1CCCC1 | – | 10.3 µM (active) |
| COCCCNC(NC(=O)c1ccc(OC)cc1)C(Cl)(Cl)Cl (stereo not drawn) | -0.612 | – |
| CCC(=O)N1CCCC1(C)C(=O)Nc1ccc2c(c1)CCN2C(C)=O (stereo not drawn) | 2.67 | – |
| COc1ccc(NS(=O)(=O)c2cc(C(=O)Nc3ccccc3C(=O)O)ccc2C)cc1 | 17 | – |
| CC(=O)NC(c1ccccc1)c1nc(-c2cccc(C(C)C)c2)cs1 (stereo not drawn) | -17.7 | – |
| CC1(C)CC(=O)C2=C(C1)Nc1cc(C(=O)c3ccccc3)ccc1NC2c1ccccn1 (stereo not drawn) | – | 20.6 µM (active) |
| C=CCn1c(SCC(=O)Nc2ccc(NC(C)=O)cc2)nc2sc(C)c(C)c2c1=O | -12.4 | – |
| COc1cccc(-c2cnc3c(NC(C)=O)cc(-c4cccc(NC(C)=O)c4)cn23)c1 | 3.14 | – |
| CCc1nc2onc(C)c2c(=O)n1CC(=O)O | 20.4 | – |
| CC(C)Cc1nc(Nc2ccc(S(=O)(=O)N3CCCC3)cc2)c2nnn(Cc3ccccc3)c2n1 | – | 20.6 µM (active) |
| O=C(Nc1ccc(F)cc1F)c1cnn(-c2ccc(F)cc2)c1-n1cccc1 | -13.2 | – |
| O=C(NCc1ccncc1)NC12CC3CC(CC(C3)C1)C2 | 0 | – |
| Cc1nnc2n1N=C(c1ccccc1)CS2 | 7.55 | – |
